Among all 650,000 compounds or so, about 5,900 (0.91%) were called active. The entries come from a sample that favours actives as a whole. A number with no mark means an inactive call. Rule as the data show it: active = inhibition above about 50%; inactive = the rest.
Biological target: Microphthalmia-associated transcription factor (Homo sapiens) (UniProt O75030)
Assay: MITF inhibitors, primary screen, biochemical, AlphaScreen, human (AID 1259374);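 also: 0% = vehicle wells with protein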
Details: AlphaScreen MITF homodimerization, bead proximity signal; at 2.6 µM; stronger effect = higher value

Chain of Microphthalmia-associated transcription factor (Homo sapiens) (O75030 whole entry, looked up): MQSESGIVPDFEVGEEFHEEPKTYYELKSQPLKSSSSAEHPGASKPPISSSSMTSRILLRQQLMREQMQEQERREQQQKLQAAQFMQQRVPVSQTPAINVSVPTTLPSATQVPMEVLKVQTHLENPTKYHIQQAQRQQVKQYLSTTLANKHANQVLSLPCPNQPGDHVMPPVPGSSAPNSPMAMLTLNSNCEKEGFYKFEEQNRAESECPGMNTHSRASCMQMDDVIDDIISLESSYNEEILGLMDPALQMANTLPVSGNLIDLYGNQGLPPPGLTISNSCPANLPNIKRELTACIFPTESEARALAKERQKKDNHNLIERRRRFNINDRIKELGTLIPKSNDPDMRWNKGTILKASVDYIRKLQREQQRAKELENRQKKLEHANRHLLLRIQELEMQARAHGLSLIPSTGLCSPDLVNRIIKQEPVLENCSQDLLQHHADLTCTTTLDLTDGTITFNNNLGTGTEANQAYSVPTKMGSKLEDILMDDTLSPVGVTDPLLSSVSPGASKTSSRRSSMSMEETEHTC

| SMILES | inhibition |
| --- | --- |
| COc1ccc(CNCC2CN(CC(C)C)CCO2)cc1 (centres undefined) | 54.3% (active) |
| CC(=O)N1CCc2cc(Br)cc(S(=O)(=O)N3CCN(Cc4ccccc4)CC3)c21 | 13.2% |
| CN1CCN(c2cc(NCCCC(=O)O)c3c4c(onc24)-c2ccccc2C3=O)CC1 | 10.3% |
| N#Cc1cc2cc3c(cc2nc1SCC(=O)Nc1nccs1)OCO3 | 5.9% |
| CCCn1c(SCC(=O)Nc2ccc(C(C)=O)cc2)n[nH]c1=O | -6.45% |
| O=C1C2C3CC(C(Br)C3Br)C2C(=O)N1C1CCCCC1 (centres undefined) | -2.53% |
| COC(=O)c1ccccc1NC(=O)c1cc2c(=O)oc3ccccc3c2s1 | -9.64% |
| COCc1nc2ccccc2n1CCc1noc(-c2cccs2)n1 | 8.99% |
| COc1cccc(C(=O)NC(c2cccc([N+](=O)[O-])c2)c2cc(Cl)c3cccnc3c2O)c1 (centres undefined) | 4.72% |
| OC1(Cc2ccccc2)CCN(Cc2ccncc2)CC1 | 1.54% |
| CC(Nc1ccc(-c2cccc(C=O)c2)cn1)c1ccc(F)cc1 (centres undefined) | 7.6% |
| COc1cc(Br)cc(CN2CCCN(C)CC2)c1O | 7.81% |
| CCOC(=O)c1ccc(-n2c(=S)sc3c2nc(SCC(=O)N2CCCC2)n2c4ccccc4nc32)cc1 | -3.4% |
| COC(=O)C1(C)NC(c2ccc(C)cc2)C2C(=O)N(c3ccc(F)cc3)C(=O)C21 (centres undefined) | 77.9% (active) |
| COc1ccc(Br)cc1CN1CCN(C(C)=O)CC1 | 2.27% |
| COc1ccccc1C(=O)N1CCN=C1SCc1cccnc1 | -16.8% |
| O=C1N[C@H](Cc2ccc(O)cc2)C(=O)N2CCN(C(=O)c3ccccc3Cl)C[C@H]12 | -6.27% |
| Cc1nn(C(=O)c2cccnc2)c(C)c1Sc1ccccc1[N+](=O)[O-] | 2.63% |
| Cc1ccc(C(C)(C)C)c(OCCCNCCO)c1 | 18.8% |
| CCOC(=O)N1CCC(N(CCOC)C(=S)Nc2ccccc2F)CC1 | -9.05% |
| CCCCCc1ccc(-c2ccc(C(=O)Oc3ccc(-c4ccccc4)cc3)cc2)nc1 | 3.19% |
| CCCCC(=O)NCc1ccc(F)cc1 | 56.8% (active) |

| SMILES | inhibition |
| --- | --- |
| O=S(=O)(/C=C/c1ccccc1)N1CCN(CCc2ccncc2)CC1 | 3.78% |
| COC(=O)c1c(OCCCN(C)C)cc(=O)n2c1CCN(C(=O)c1ccc(F)cc1)CC2 | -2.23% |
| CC(C)(C)c1ccc(OCCCCNCCO)cc1 | -8.77% |
| COc1ccc2c(c1)CC(C(=O)Nc1ccc(-c3cn[nH]c3)cc1OCc1ccccc1)CO2 (centres undefined) | 62.3% (active) |
| O=C1NC(c2ccccc2[N+](=O)[O-])C(C(=O)c2cccs2)C(O)(C(F)(F)F)N1 (centres undefined) | 58.9% (active) |
| COc1ccc(/C(C)=N/N)cc1CN1CCCCC1 | -0.23% |
| Oc1c(CN2CCCC2)cc(COCc2ccccc2)c2cccnc12 | 74.4% (active) |
| O=C(NCC(c1cccnc1)N1CCOCC1)c1ccc(F)cc1 (centres undefined) | -7.05% |
| COc1ccc2c(c1)CC(C(=O)Nc1ccc(-c3cn[nH]c3)cc1O[C@H]1CCOC1)CO2 (some centres undefined) | 16.3% |
| c1ccc(CC2CCN(c3nc4ccccc4n4cnnc34)CC2)cc1 | -0.95% |
| COc1ccc(O)c(/C=N/NC(=O)c2ccc(NC(C)=O)cc2)c1 | 17.1% |
| N#CC1=C(N)N(c2sc3c(c2C#N)CCCC3)C2=C(C(=O)CCC2)C1c1ccc(Br)s1 (centres undefined) | 13.4% |
| CCN(CC)CCN1COc2c(cc(Cl)c3cccnc23)C1 | 102% (active) |
| CN(C)S(=O)(=O)c1ccc(C(=O)NCc2nnc(SCC(=O)N3N=C(c4cccs4)CC3c3ccc(F)cc3)n2C)cc1 (centres undefined) | -5.15% |
| COc1cccc(CNCc2ccc(Br)cc2)c1OC | 12.2% |
| COc1ccc(-c2nc3ccccc3[nH]2)cc1OC | 10.1% |
| O=C1NC(c2c(F)cccc2Cl)C(C(=O)c2cccs2)C(O)(C(F)(F)F)N1 (centres undefined) | -3.71% |
| NS(=O)(=O)c1cccc(NC(=O)COc2ncnc3sc(-c4ccccc4)cc23)c1 | 51.8% (active) |
| CN(CC(=O)Nc1ccccc1F)CC(=O)Nc1ccccc1Br | -2.33% |
| CCN1C(=O)/C(=C\c2ccc(O)cc2)C(=O)NC1=S | 3.62% |
| Cn1c(=O)c2c(nc(N3CCCCC3)n2CCNC2=NCCCCC2)n(C)c1=O | 0.31% |
| Cc1c(C(=O)N2CCN(c3ccc(F)cc3)CC2)sc2ncn(CC(=O)N3CCC(C)CC3)c(=O)c12 | 9.34% |

| SMILES | inhibition |
| --- | --- |
| COc1ccccc1/C=C/CN1CCN(C)CC1 | 44.2% |
| COc1cc(CN2CCN(Cc3ccccc3Br)CC2)cc(OC)c1 | 89.3% (active) |
| CCOC(=O)c1sc2nc(SCC(=O)N3CCCC3)n(Cc3ccc(C)cc3)c(=O)c2c1C | -3.14% |
| C=CCN1C(=O)/C(=C\c2cc(OC)ccc2OC)C(=O)NC1=S | 18.8% |
| CCOC(=O)c1ccc2c(c1)nc(C(C)C)n2CC | 29.7% |
| CC/C(C)=N\NC(=O)CCC(=O)Nc1ccccc1 | 7.54% |
| Cn1c(-c2ccc(F)cc2)cnc1NCc1cccnc1 | 72.7% (active) |
| CC(=O)NS(=O)(=O)c1ccc(-c2ccc(C=C(C#N)C#N)o2)cc1 | 64.8% (active) |
| COc1ccc(NC(=O)c2cc3n(n2)C(C(F)(F)F)CC(c2ccc(OC)c(OC)c2)N3)cc1OC (centres undefined) | 63.8% (active) |
| COc1ccc(NC(=O)Cn2nnc(C(=O)Nc3cc(Cl)ccc3OC)c2N)cc1 | -3.11% |
| CC1CN(c2ccc(/C=C(\C#N)c3nc4ccccc4[nH]3)o2)CC(C)O1 (centres undefined) | -14.4% |
| FC(F)(F)c1cc(-c2cnc3c(NCc4cccnc4)nccn23)cc(C(F)(F)F)c1 | -11.6% |
| O=C(NCc1ccccc1)N1CCN(c2ccc(-c3ccncc3)nn2)CC1 | -7.08% |
| CSc1ccc(CCNC(=O)c2cc3ccccn3n2)cc1 | -9.21% |
| COCCN1Cc2cccc(C(=O)Nc3cccc(F)c3)c2C1=O | -5.68% |
| O=C(N/N=C\c1ccc(Cl)cc1Cl)c1ccccc1O | 9.14% |
| COc1ccc(OC)c(CN2CCN(C3CCCCCC3)CC2)c1 | 49.2% |
| CCN1CCN(CCOCCOc2ccc([N+](=O)[O-])cc2)CC1 | 72% (active) |
| COc1ccc(OC)c(CN2CCN(Cc3ccccc3OC)CC2)c1 | 65.1% (active) |
| Cc1ccc(C(C)(C)C)c(OCCN2CCNCC2)c1 | 46.6% |
